Our source for the outcome and AC50 values is PubChem BioAssay (EPA / NIEHS).

A short description of assay [1]: APR_HepG2_P-H2AX_72hr: Apredica 72-hour HepG2 Assay for H2AX Phosphorylation (AID 2282916).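 Note: phospho-histone H2A.x immunostain intensity per cell marking DNA damage.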 To be noted: imaging, actives raise or lower the signal. A digest of the protocol:
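Human hepatoma HepG2 cells are dosed across ten concentrations (0.39 to 200 uM, 0.5% v/v DMSO) and incubated 72 hr. Phospho-histone H2A.x is then detected by antibody staining alongside c-Jun and Hoechst, and quantified by automated fluorescence imaging.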

Assay [2] in a line: APR_HepG2_MitoMembPot_72hr: Apredica 72-hour HepG2 Assay for Mitochondrial Membrane Potential (AID 2282917). To be noted: imaging, actives raise or lower the signal. A digest of the protocol:
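HepG2 cells exposed 72 h to compounds at 0.39–200 uM (0.5% v/v DMSO, duplicates); MitoTracker Red CMXRos 250 nM loaded 30 min before 3.7% formaldehyde fixation, imaged by HCS fluorescence. Bidirectional fit versus DMSO.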

Assay [3] is described as follows: APR_HepG2_MitoticArrest_72hr: Apredica 72-hour HepG2 Assay for Mitotic Arrest (AID 2282918). The following applies: high-content imaging, actives raise or lower the signal. In outline: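 HepG2 cells were exposed for 72 hr to compound at 0.39–200 uM (10 concentrations, duplicate) in 0.5% v/v DMSO, fixed in 3.7% formaldehyde, immunostained for phospho-histone H3 with Hoechst 33342 and imaged by high-content fluorescence; bidirectional fits versus DMSO.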

A short description of assay [4]: APR_HepG2_MicrotubuleCSK_72hr: Apredica 72-hour HepG2 Assay for Microtubule CSK Stabilty (AID 2282919). To be noted: HepG2 microtubule cytoskeleton, high-content imaging, actives raise or lower the signal. A digest of the protocol: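 Ten-point dosing (0.39–200 uM, 0.5% DMSO) of HepG2 for 72 hr, with taxol as the cytoskeletal positive control. The cells were formaldehyde-fixed and then stained with alpha-tubulin/Cy5 and Hoechst. Imaging at 20x used a −2 um Z offset for tubulin.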

Assay [5] in a line: APR_HepG2_P-H2AX_24hr: Apredica 24-hour HepG2 Assay for H2AX Phosphorylation (AID 2282920). The following applies: high-content imaging, actives raise or lower the signal. In outline: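 HepG2 human liver cells were exposed for 24 hr to compounds at 0.39–200 uM in duplicate, with 0.5% v/v DMSO final. Fixed cells were immunostained for phospho-histone H2A.x plus Hoechst 33342, imaged by HCS fluorescence, and fitted bidirectionally against DMSO.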

Assay [6] is described as follows: APR_HepG2_StressKinase_72hr: Apredica 72-hour HepG2 Assay for Stress Kinase (AID 2282921). To be noted: HepG2 stress kinase (phospho-c-Jun) imaging, actives raise or lower the signal. In outline: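 After a 72 h compound treatment spanning 0.39 to 200 uM, formaldehyde-fixed cells are labelled for phosphorylated c-Jun and nuclei, imaged by automated fluorescence microscopy, and activity is fitted in both directions relative to DMSO controls.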

Assay [7] can be described thus: APR_HepG2_StressKinase_24hr: Apredica 24-hour HepG2 Assay for Stress Kinase (AID 2282922). The following applies: HepG2 stress kinase (phospho-c-Jun) imaging, actives raise or lower the signal. A digest of the protocol:
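After 24 hr compound treatment (up to 200 uM, final DMSO 0.5% v/v), HepG2 cells are fixed and multiplex-labeled; phospho-c-Jun intensity is captured by high-content fluorescence imaging and analyzed relative to DMSO.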

The nature of assay [8]: APR_HepG2_p53Act_72hr: Apredica 72-hour HepG2 Assay for p53 Activation (AID 2282923).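 Note: average cellular p53 protein immunofluorescence intensity in HepG2 cells.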 To be noted: high-content imaging, actives raise or lower the signal. In outline:
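Imaging-based endpoint: after 72 hr compound exposure (up to 200 uM, 0.5% DMSO), fixed and permeabilized monolayers were labelled with anti-p53 antibody and imaged; signal change in either direction was fitted relative to DMSO controls.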

Assay [9] is described as follows: APR_HepG2_MitoMass_72hr: Apredica 72-hour HepG2 Assay for Mitochondrial Mass (AID 2282924).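 Note: MitoTracker Red CMXRos stain intensity per cell imaged as mitochondrial mass.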 The following applies: high-content imaging, actives raise or lower the signal. A digest of the protocol:
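Steps: treat HepG2 72 hr (0.39–200 uM, duplicate wells); load MitoTracker Red CMXRos, 250 nM, 30 min; fix with 3.7% formaldehyde, permeabilise with 0.5% Triton X-100; capture images, nuclei via Hoechst 33342; fit bidirectionally against DMSO.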

Assay [10] in a line: APR_HepG2_NuclearSize_72hr: Apredica 72-hour HepG2 Assay for Nuclear Size (AID 2282925). To be noted: high-content imaging, actives raise or lower the signal. A digest of the protocol:
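Compounds (0.39–200 uM, final DMSO 0.5%) were applied to HepG2 for 72 hr. Cells were then formaldehyde-fixed, permeabilized and labelled with Hoechst 33342. Nuclear diameter was quantified from six images per well.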

Assay [11] is described as follows: ATG_CRE_CIS: Attagene CIS-FACTORIAL HepG2 Assay for human cAMP Responsive Element (CRE) binding protein 3 (AID 2282926). The following applies: HepG2 CRE cis-reporter, Attagene multiplexed mRNA; actives raise or lower the signal. In outline:
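Capillary electrophoresis of 6-FAM-labelled, HpaI-digested PCR products quantified reporter transcripts. These came from HepG2 transiently transfected with cis-element reporters and exposed to test chemicals for 24 hours, with DMSO defining baseline activity.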

A short description of assay [12]: ATG_CMV_CIS: Attagene CIS-FACTORIAL HepG2 Assay for human CMV (Internal Marker) (AID 2282928).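 Note: endpoint acts as a background internal control marker rather than a target.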 To be noted: HepG2 CMV promoter reporter, transcription factor profiling; actives raise or lower the signal. A digest of the protocol: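 Bidirectional fits against DMSO are applied to reporter mRNA, read by RT-PCR with capillary electrophoresis, from HepG2 cells exposed 24 h. The endpoint serves as an internal CMV background marker within the cis-factorial reporter panel.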

Assay [13] is described as follows: ATG_DR4_LXR_CIS: Attagene CIS-FACTORIAL HepG2 Assay for human Liver X Receptor (LXR), DR4 submotif (AID 2282929). The following applies: HepG2 Attagene DR4 cis-reporter, mRNA transcription; actives raise or lower the signal. A digest of the protocol:
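After transient transfection with multiplexed cis-promoter reporter units, HepG2 cells received test chemicals for 24 h. Reporter mRNA induction, detected by fluorescence after RT-PCR and capillary electrophoresis, was scored relative to DMSO.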

Assay [14] deals with Aryl hydrocarbon receptor (Homo sapiens) (UniProt P35869). Description: ATG_Ahr_CIS: Attagene CIS-FACTORIAL HepG2 Assay for human Aryl Hydrocarbon Receptor (Ahr) (AID 2282930). To be noted: HepG2 AhR cis-factorial reporter transcription; actives raise or lower the signal. A digest of the protocol:
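Values derive from bidirectional fitting against DMSO negative control. Underlying signal: cis-element reporter mRNA in transiently transfected HepG2, harvested 24 h post-dose and measured by RT-PCR plus capillary electrophoresis.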

Assay [15] in a line: ATG_AP_1_CIS: Attagene CIS-FACTORIAL HepG2 Assay for human Activator Protein 1 (AP-1) (AID 2282931). The following applies: HepG2 Attagene cis-factorial AP-1 reporter mRNA; actives raise or lower the signal. In outline:
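After 24 h incubation with test chemical, RNA from transfected HepG2 cells was reverse-transcribed, amplified, fluorescently labelled and digested before capillary electrophoresis. Reporters were driven by cis-regulatory promoters; activity fitted bidirectionally versus DMSO.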

The nature of assay [16]: ATG_AP_2_CIS: Attagene CIS-FACTORIAL HepG2 Assay for human Activator Protein 2 (AP-2) (AID 2282932). To be noted: HepG2 AP-2 cis-reporter, Attagene transcription factor profiling; actives raise or lower the signal. In outline: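 Cells (HepG2) transfected with promoter-driven reporter constructs, treated 24 h. Total RNA reverse-transcribed, reporter cDNA PCR-amplified, FAM-labelled by primer extension, digested, resolved by capillary electrophoresis. Activity fitted both directions versus DMSO.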

Assay [17] in a line: ATG_BRE_CIS: Attagene CIS-FACTORIAL HepG2 Assay for human Bone Morphogenetic Protein (BMP) Response Element (BRE) (AID 2282933). To be noted: HepG2 BMP response element reporter, Attagene transcription factor profiling; actives raise or lower the signal. In outline:
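HepG2 cells transiently transfected with CIS reporter units (endogenous TF activity, BMP response element), dosed 24 h. Reporter mRNA quantified by RT-PCR, fluorescent labelling and capillary electrophoresis; bidirectional fit vs DMSO baseline.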

Assay [18] deals with Retinoic acid receptor alpha (Homo sapiens) (UniProt P10276). Kind of assay: ATG_DR5_RAR_CIS: Attagene CIS-FACTORIAL HepG2 Assay for human Retinoic Acid Receptor Alpha (RARE), DR5 submotif (AID 2282934).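 For AC50: reporter responds to endogenous RAR alpha beta and gamma in HepG2 not RARA alone.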 The following applies: HepG2 Attagene cis-factorial RARE DR5 reporter, mRNA; actives raise or lower the signal. In outline: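 Endpoint fitted in both directions relative to DMSO as negative control. It reflects DR5 cis-element reporter mRNA induction in transiently transfected HepG2 cells, measured 24 h after dosing through RT-PCR and fluorescent capillary electrophoresis.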

Assay [19] in a line: APR_HepG2_CellLoss_72hr: Apredica 72-hour HepG2 Assay for Cell Loss (AID 2282915). The following applies: high-content imaging. In outline:
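HepG2 cells were exposed for 72 hr to compounds at 0.39–200 uM (ten concentrations, duplicate) in 0.5% v/v final DMSO. Nuclei were stained with Hoechst 33342 after 3.7% formaldehyde fixation, imaged at 20x, and counted; fits bidirectional versus DMSO.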

The target in assay [20] is CCAAT/enhancer-binding protein beta (Homo sapiens) (UniProt P17676). Kind of assay: ATG_C_EBP_CIS: Attagene CIS-FACTORIAL HepG2 Assay for human CCAAT/Enhancer Binding Protein (C/EBP) beta (AID 2282927). To be noted: HepG2 Attagene cis-factorial transcription factor reporter; actives raise or lower the signal. In outline:
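Following a 24 h incubation with test chemical, transfected HepG2 cells yielded RNA whose reporter transcripts were quantified by RT-PCR and fluorescent capillary electrophoresis, with DMSO serving as baseline for bidirectional fitting.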

By AC50 is commonly meant the concentration at which the activity in the assay is half-maximal.

Molecules are shown by their SMILES. Where a structure was tested more than once in an assay, its records may differ in their call. Calls of active or inactive are those of the source. Rule for the calls: active = hit-call score of the fitted dose curve at least 0.9, where 1 is the maximum; inactive = score below 0.9.

Retinoic acid receptor alpha (Homo sapiens), sequence (P10276 whole entry, looked up): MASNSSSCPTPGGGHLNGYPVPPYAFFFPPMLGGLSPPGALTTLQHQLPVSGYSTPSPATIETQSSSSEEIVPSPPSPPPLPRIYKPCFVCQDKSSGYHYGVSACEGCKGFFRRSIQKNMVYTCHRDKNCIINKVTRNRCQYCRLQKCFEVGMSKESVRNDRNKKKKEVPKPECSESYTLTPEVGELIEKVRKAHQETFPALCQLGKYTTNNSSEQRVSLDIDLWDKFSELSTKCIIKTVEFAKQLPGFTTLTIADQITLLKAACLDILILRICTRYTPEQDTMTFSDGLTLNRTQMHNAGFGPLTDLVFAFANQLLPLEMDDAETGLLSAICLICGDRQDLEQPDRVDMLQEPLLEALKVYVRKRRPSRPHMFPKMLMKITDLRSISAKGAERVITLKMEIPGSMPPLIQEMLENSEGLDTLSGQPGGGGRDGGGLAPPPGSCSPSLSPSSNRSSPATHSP
Aryl hydrocarbon receptor (Homo sapiens), sequence (P35869 whole entry, looked up): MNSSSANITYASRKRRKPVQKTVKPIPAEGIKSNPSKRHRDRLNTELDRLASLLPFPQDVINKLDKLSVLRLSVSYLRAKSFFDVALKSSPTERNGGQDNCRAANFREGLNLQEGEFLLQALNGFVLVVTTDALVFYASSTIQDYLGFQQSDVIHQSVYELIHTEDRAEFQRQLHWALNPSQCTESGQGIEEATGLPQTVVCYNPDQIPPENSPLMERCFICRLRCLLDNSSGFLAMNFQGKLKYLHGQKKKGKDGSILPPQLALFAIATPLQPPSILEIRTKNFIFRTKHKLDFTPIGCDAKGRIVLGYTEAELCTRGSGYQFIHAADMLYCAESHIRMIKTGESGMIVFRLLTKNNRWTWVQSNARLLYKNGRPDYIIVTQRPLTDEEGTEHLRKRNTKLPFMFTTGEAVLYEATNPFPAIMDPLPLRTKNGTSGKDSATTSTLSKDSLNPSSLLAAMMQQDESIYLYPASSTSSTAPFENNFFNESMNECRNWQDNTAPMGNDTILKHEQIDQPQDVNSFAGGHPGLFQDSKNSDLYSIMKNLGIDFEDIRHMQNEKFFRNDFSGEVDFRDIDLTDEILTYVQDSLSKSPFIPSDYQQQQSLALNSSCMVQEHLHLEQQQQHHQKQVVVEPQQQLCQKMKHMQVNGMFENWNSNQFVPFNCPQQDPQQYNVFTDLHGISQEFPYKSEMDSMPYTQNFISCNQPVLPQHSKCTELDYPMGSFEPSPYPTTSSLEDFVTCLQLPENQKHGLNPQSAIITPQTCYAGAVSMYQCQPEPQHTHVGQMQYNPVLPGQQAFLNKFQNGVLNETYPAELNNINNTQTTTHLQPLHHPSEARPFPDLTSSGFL
CCAAT/enhancer-binding protein beta (Homo sapiens), sequence (P17676 whole entry, looked up): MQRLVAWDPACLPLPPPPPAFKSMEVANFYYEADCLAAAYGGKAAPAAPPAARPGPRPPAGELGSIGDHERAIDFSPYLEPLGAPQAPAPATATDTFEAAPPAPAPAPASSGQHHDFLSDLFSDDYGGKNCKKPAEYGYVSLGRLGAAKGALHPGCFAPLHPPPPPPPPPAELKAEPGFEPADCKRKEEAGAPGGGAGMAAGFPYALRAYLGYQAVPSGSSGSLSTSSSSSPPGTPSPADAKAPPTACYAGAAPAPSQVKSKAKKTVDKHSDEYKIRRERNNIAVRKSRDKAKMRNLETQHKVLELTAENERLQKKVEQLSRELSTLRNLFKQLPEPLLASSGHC

In the case of `CC(C)N(C(=O)COc1nnc(C(F)(F)F)s1)c1ccc(F)cc1`, the compound was classed as inactive in [1], in assay [2], in assay [4], in [5], in assay [7] and in [8]. In addition, the outcome in [9], in assay [10], in assay [12], in [13], in [14] and in [16] was inactive. In addition, in [18], the result was inactive. In addition, the AC50 in assay [3] was 169 µM (active); in assay [6] it was 113 µM (active); in assay [11], 31.9 µM (active); in [15], 50 µM (active); in [17] it was 34.9 µM (active).
Turning to `CCCN(CCOc1c(Cl)cc(Cl)cc1Cl)C(=O)n1ccnc1`, the AC50 in [19] was 30.8 µM (active); in assay [4], 165 µM (active); in assay [12], 11.1 µM (active); in assay [15] it was 14 µM (active); in [17], 15.1 µM (active); in [18], 3.01 µM (active). Moreover, the result in assay [1], in assay [2], in assay [3], in [5], in assay [6] and in [8] was inactive. The result in assay [9], in assay [11], in assay [12], in assay [13], in [15] and in assay [16] was inactive. For the same compound, the outcome in assay [17] and in [18] was inactive.
As to `CC1(c2ccc(Oc3ccccc3)cc2)OC(=O)N(Nc2ccccc2)C1=O` (stereo not given), the AC50 in assay [19] was 32.6 µM (active); in [5], 93.2 µM (active); in assay [8], 121 µM (active); in [11] it was 1.3 µM (active); in [17], 1.14 µM (active). In addition, the outcome in assay [1], in assay [2], in assay [3], in [6], in assay [9] and in assay [20] was inactive. Further, the call in assay [12], in assay [13], in assay [14], in assay [15], in [16] and in assay [18] was inactive.
